Source: PubChem BioAssay (EPA / NIEHS)
Results filed as inconclusive are left out. Calls of active or inactive are those of the source. How the source made its calls: active means hit-call score of the fitted dose curve at least 0.9, where 1 is the maximum; inconclusive means response in the unintended direction; inactive means score below 0.9.

Assay: ACEA_ER_AUC_viability: ACEA Biosciences xCELLigence Real-Time Cell Analysis on Estrogen Receptor Agonism for Viability (AID 2283782);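 further: continuous compound exposure with impedance area under curve over 80 h; hit means loss of impedance signal meaning reduced cell growth or viability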
How it was run: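 T-47D human breast cells in phenol red-free RPMI1640 with 10% charcoal-stripped FBS were dosed with an 8-point 1:4 dilution series from 100 uM top final concentration, in duplicate. Impedance-based growth was followed for 80 h; AUC analysed versus DMSO.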
For `CC[N+](CC)(CC)CC`, the outcome was “inactive”. With `CCOC(=O)c1ccccc1S(=O)(=O)NC(=O)Nc1nc(Cl)cc(OC)n1` the outcome was “inactive”. For `CC(C)(C#N)N=NC(C)(C)C#N`, the outcome was “inactive”. With `C=C(C)C(=O)OCCCCOC(=O)C(=C)C` the AC50 was 30.7 µM (active). For `CC(C)(C)c1cc([N+](=O)[O-])cc(C(C)(C)C)c1O`, the AC50 was 24.3 µM (active). With `N#Cc1ccccc1Cl` the outcome was “inactive”. In the case of `C=CC(=O)NC(C)(C)CC(C)=O`, the outcome is reported as “inactive”. With `O=C(O)COc1cc(Cl)c(Cl)cc1Cl` the outcome was “inactive”. In the case of `COCC(=O)N(c1c(C)cccc1C)[C@H](C)C(=O)OC`, the AC50 is reported as 50 µM (active). With `Cc1ccccc1OP(=O)(Oc1ccccc1)Oc1ccccc1` the AC50 was 62.9 µM (active). In the case of `CCOC(=O)Cc1ccccc1`, the AC50 is reported as 50 µM (active). For `N#CCCC(Br)(C#N)CBr` (stereo not given), the AC50 was 10.9 µM (active). With `O=C(Cc1ccccc1)OCCc1ccccc1` the AC50 was 82.5 µM (active). For `NC(=O)CCl`, the AC50 was 39.6 µM (active). In the case of `CCCCS(=O)(=O)Cl`, the AC50 is reported as 53.1 µM (active).
